p53null 39C kill – kills p53 null cells at the nonpermissive temperature | H1299 p53-null (neo) cells, 39C, ATPlite viability, 24 h | Potency, µM (titrated, usually from 46.1 µM), for the others: top-dose activity, negative = cell killing, usual class: cytotoxic | hit rate 0.97% among 55,000 | AID 904;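 note: 0% = DMSO only and -100% = full killing by 100 µM tamoxifen; nearly all actives have a fitted effect of over 50% in size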
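Luminescent ATP signal reported cell survival after H1299 lines (neo, p53 null; or p53 A138V) received up to 46 uM compound and 24 hr incubation at 39C.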
p53null 32C tox – selectivity test: cytotoxicity in p53 null cells, permissive temperature; H1299-neo p53 null cells, ATP luminescence, 24 h, 32C; Potency, µM (titrated, usually from 46.1 µM), for the others: at the top dose activity change, negative = cytotoxicity, actives largely listed as cytotoxic; hit rate 0.62% among 55,000; AID 903;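 note: 0% = DMSO only and -100% = full killing by 100 µM tamoxifen; nearly all actives have a fitted effect of over 55% in size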
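H1299-neo (p53-null) cells, 600/well, were pre-incubated overnight at 37C, then exposed to compounds at up to 46 uM for 24 hr at 32C. Viability was measured as ATP content by luminescence, and AC50 values came from Hill fits.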
FH mod – Identification of activators of human fumarate hydratase by quantitative high-throughput screening. Fumarate hydratase, mitochondrial (Homo sapiens), P07954. FH coupled MDH/diaphorase resazurin fluorescence, 15 min. Potency, µM (top dose mostly 79.9 µM), inactives show at the top dose activity change, negative = inhibition, hits mostly inhibitors. hit rate 0.22% among 54,000. AID 1347055, 2019; note: the screen sought activators but most active calls are inhibition curves; nearly all actives have a fitted effect of over 45% in size
Target sequence (P07954 whole entry, looked up): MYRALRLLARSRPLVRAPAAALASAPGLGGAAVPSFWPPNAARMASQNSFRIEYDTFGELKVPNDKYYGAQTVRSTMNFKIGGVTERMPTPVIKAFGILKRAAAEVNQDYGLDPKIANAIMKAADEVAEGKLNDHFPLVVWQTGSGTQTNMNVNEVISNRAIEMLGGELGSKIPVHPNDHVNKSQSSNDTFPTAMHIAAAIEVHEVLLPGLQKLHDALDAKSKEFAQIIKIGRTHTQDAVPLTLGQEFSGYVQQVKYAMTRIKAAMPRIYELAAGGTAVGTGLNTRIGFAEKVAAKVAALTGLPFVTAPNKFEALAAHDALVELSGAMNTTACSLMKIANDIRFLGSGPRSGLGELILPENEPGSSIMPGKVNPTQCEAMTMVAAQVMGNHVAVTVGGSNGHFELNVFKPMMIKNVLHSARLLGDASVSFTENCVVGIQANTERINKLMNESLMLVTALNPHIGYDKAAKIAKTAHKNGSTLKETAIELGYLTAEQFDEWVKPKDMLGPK
* hit, by the source's call; ? = inconclusive; . = no result given; [ ] = another dose, or the depositor's remark. This is a sample that favours compounds with a hit; in the whole collection about 1.2% have one here. Calls come from the whole dose curve; as a rule, active = well fitted curve in the direction sought with a large enough effect; inconclusive = small, poorly fitted or top-dose-only effect, or another doubt; inactive = no such curve, though single readings can be large; an effect the other way counts as inactive or inconclusive. Unless noted, % is set by controls: 0 for no effect and ±100 for the full control effect; potency is the fitted concentration of half-maximal effect.

SMILES	p53null 39C kill	p53null 32C tox	FH mod
CCCc1cc2c(N3CCN(C4=NCC(C)(C)S4)CC3)ncnc2s1	.	.	2.0%
CC(C)c1cc2c(N3CCN(C4=NCC(C)(C)S4)CC3)ncnc2s1	.	.	-2.8%
Cc1ccc(C2=CC(c3c(F)cccc3Cl)n3ncnc3N2)cc1C (stereo unspecified)	14.6%	-8.4%	-4.0%
CC(C)=CCc1cc2c(cc1O)OC[C@H]1c3ccc(O)cc3O[C@@H]21	.	.	-14.8%[53.3 µM]
Cc1ccc2nc(-c3c[nH]c4ccccc34)c(Nc3ccccc3C)n2c1	?	1.2%	2.2%
COc1ncc(Nc2ncc([C@@H](C)N3CCN(S(C)(=O)=O)CC3)cc2-c2nc(C)nc(N)n2)cc1F	.	.	6.2%
Cc1ccc(Nc2c(-c3c[nH]c4ccccc34)nc3ccccn23)cc1	14.1µM*	-26.4%	?
CC(=O)OC[C@]12[C@H](OC(C)=O)C(=O)[C@@H]3[C@@H](OC(C)=O)[C@@]14O[C@@]3(C)COC(=O)c1cccnc1[C@@H](C)[C@H](C)C(=O)O[C@@H]([C@H](OC(C)=O)[C@@H]2OC(C)=O)[C@]4(C)O	.	.	5.6%[20.6 µM]
COc1ccc(-c2ccn(CC[C@](C)(C(=O)NO)S(C)(=O)=O)c(=O)c2)c(F)c1	.	.	1.0%
Cc1ccc(C(=O)Nc2ccc(S(=O)(=O)O)c3cc(S(=O)(=O)O)cc(S(=O)(=O)O)c23)cc1NC(=O)c1cccc(NC(=O)Nc2cccc(C(=O)Nc3cc(C(=O)Nc4ccc(S(=O)(=O)O)c5cc(S(=O)(=O)O)cc(S(=O)(=O)O)c45)ccc3C)c2)c1	.	.	14.1µM*
CC(C)c1ccc(-c2noc(SCC(=O)N3CCCCC3)n2)cc1	?	12.6µM*	-15.0%
O=C1Nc2ccccc2C1(c1ccc(O)cc1)c1ccc(O)cc1	.	.	-14.7%[53.3 µM]
CCc1ccccc1N1CC(c2nc3ccccc3n2CCC2CCCCC2)CC1=O (stereo unspecified)	15.8µM*	?	-12.7%
Cc1ccc(C2=CC(c3ccccc3F)n3c(nc4ccccc43)N2)cc1C (stereo unspecified)	?	12.6µM*	-26.2%
CC1CCC2(NC1)OC1C(=O)C3C4CCC5CC(O[C@@H]6O[C@H](CO)[C@@H](O)[C@H](O)[C@H]6O[C@@H]6O[C@@H](C)[C@H](O)[C@@H](O)[C@H]6O)CCC5(C)C4CCC3(C)C1C2C (stereo partly specified)	.	.	6.6%[20.6 µM]
O=C(O)c1cccnc1Nc1cccc(C(F)(F)F)c1	.	.	-16.4%[53.3 µM]
COc1ccc(-c2[nH]nc3nc(-c4cc(OC)c(OC)c(OC)c4)cc(C(=O)O)c23)cc1	4.6%	-5.9%	-0.4%
C[C@@H]1C(=O)O[C@H](C)[C@H]1CC(=O)[C@](C)(O)[C@H]1CC[C@@]2(O)C3=CC(=O)[C@@H]4C[C@@H](O)[C@@H](O)C[C@]4(C)C3CC[C@]12C (stereo partly specified)	.	.	-0.5%[53.3 µM]
Cc1ccc(NS(=O)(=O)c2cc(-c3cc(C)no3)ccc2C)c(Cl)c1	?	-4.2%	-13.6%
COc1ccccc1C(=O)Nc1nnc(SCc2cc(=O)n3ccc(C)cc3n2)s1	-9.6%	-5.2%	1.12µM*
COc1cc2ncnc(Nc3ccc(F)c(Cl)c3)c2cc1NC(=O)/C=C/CN1CCCCC1	.	.	0.2%
CCOc1ccc(-c2nc3ccccc3c(=O)o2)cc1	6.31µM*	3.98µM*	-6.7%
O=C(O)c1ccc(NC(=O)[C@H](CC2CCCC2)n2cnc(C(F)(F)F)c2)nc1	.	.	-3.9%
Cc1cc(C)cc(OC(=O)c2cc(-c3ccc4c(c3)OCCO4)on2)c1	31.6µM*	?	-7.5%
Cc1ccccc1Nc1c(-c2ccc(N3CCOCC3)cc2)nc2ccc(Cl)cn12	12.6µM*	?	-38.7%
SMILES	p53null 39C kill	p53null 32C tox	FH mod
COc1cc(CNCCSc2nnnn2C)ccc1OCc1ccccc1	-21.6%	7.2%	2.3%
Cc1cccc(OC(=O)c2cc(-c3ccc4c(c3)OCCO4)on2)c1	25.1µM*	?	-19.7%
CC(C)S(=O)(=O)c1oc(-c2ccc(F)cc2)nc1S(=O)(=O)c1ccccc1	3.16µM*	?	-26.1%
Cc1ccc(N(CC(O)Cn2c3ccccc3c3ccccc32)S(=O)(=O)c2ccc(F)cc2)cc1 (stereo unspecified)	11.2µM*	60.9%	?
CCOC(=O)C1CCN(C(=O)c2ccc(NC(=O)c3nsc4ccccc34)cc2)CC1	?	-24.4%	?
COc1cccc(C2=CC(c3ccccc3F)n3ncc(C(=O)Nc4ccc(C)cc4)c3N2)c1 (stereo unspecified)	20.8%	41.4%	-16.4%
COCC(=O)NC/C=C/c1ccc2ncnc(Nc3ccc(Oc4ccc(C)nc4)c(C)c3)c2c1	.	.	-9.7%
CC(C)c1ccc(-c2noc(SCC(=O)N(C)c3ccc(F)cc3)n2)cc1	42.0%	21.4%	-21.7%
Cc1ccc2nc(NCCN)c3ncc(C)n3c2c1	.	.	1.6%
CC(C)C[C@@H]1NC(=O)[C@@H]2C[C@@]34C[C@@H]5[C@@]6(C)CCCC(C)(C)C6CC[C@@]5(C)N(c5ccccc53)[C@H]4N2C1=O (stereo partly specified)	.	.	-5.3%[53.3 µM]
CCOc1cc(CNCCSc2nnnn2C)ccc1OCc1ccc(Cl)cc1Cl	15.8µM*	?	?
O=S(=O)(N=Cc1c(O)ccc2ccccc12)c1cccs1	.	.	-12.2%[53.3 µM]
CCc1ccc(-c2[nH]nc3nc(-c4cc(OC)ccc4OC)cc(C(=O)O)c23)cc1	3.98µM*	10µM*	-17.7%
CCOc1ccccc1N1CC(c2nc3ccccc3n2CCCCOc2ccccc2)CC1=O (stereo unspecified)	?	?	-37.2%
CC[C@H](C=C[C@@H](C)[C@H]1CC[C@H]2[C@@H]3CC=C4C[C@@H](O)CC[C@]4(C)[C@@H]3CC[C@]12C)C(C)C	.	.	6.5%[20.6 µM]
Cc1ccn2c(Nc3ccccc3C)c(-c3ccc(N4CCOCC4)cc3)nc2c1	7.2%	22.0%	?
CN(Cc1ccc(C(=O)O)cc1)c1ccc(OCc2c(-c3c(Cl)cccc3Cl)noc2C2CC2)nc1C(F)(F)F	.	.	15.8µM*
Cc1ccc2nc(-c3ccc(N4CCOCC4)cc3)c(Nc3ccccc3C)n2c1	5.01µM*	?	?
Cc1cc(C)c(NC(=O)Cn2c(=O)n(Cc3ccc(C(=O)NCc4ccco4)cc3)c(=O)c3sccc32)c(C)c1	10µM*	?	-6.1%
O=C(Nc1cccc(Br)c1)c1cc(-c2ccc3c(c2)OCCO3)on1	?	?	-7.2%
COc1cccc(C2=CC(c3ccccc3F)n3c(nc4ccccc43)N2)c1 (stereo unspecified)	?	11.2µM*	-5.3%
CCCN(CCC)CC(O)Cn1cc(/C=C/C(=O)c2ccc(Br)cc2)c2ccccc21 (stereo unspecified)	-17.8%	8.5%	7.0%
Cc1cc(C)cc(NC(=O)Cn2c(=O)n(CC(=O)NCCc3ccccc3)c(=O)c3ccccc32)c1	?	?	2.5%
C=C1CCC2[C@@](C)(C(=O)O)CCC[C@@]2(C)[C@@H]1CCc1ccoc1 (stereo partly specified)	.	.	-0.1%[53.3 µM]
C[C@H]1[C@H](C)CC[C@]2(C(=O)O)CC[C@]3(C(=O)O)C(=CCC4[C@@]5(C)CC[C@H](O[C@@H]6O[C@H](C)[C@@H](O)[C@H](O)[C@H]6O)C(C)(C)C5CC[C@]43C)[C@H]12 (stereo partly specified)	.	.	9.3%[20.6 µM]
Cc1cccc(-c2[nH]ncc2-c2ccnc3ccccc23)n1	.	.	-1.0%
